Active and inactive are the calls of the source.

The nature of assay [1]: small molecules captured by biotinylated probe aFSTL3 – biochemical, small-molecule microarray, fluorescence 635/667, stem cell growth factor project, primary screen (AID 1064).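 Further: measures binding of the biotinylated anti-FSTL3 antibody to printed compounds.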 To be noted: higher = more signal.
A short description of assay [2]: binders from COS7 lysate, DM2A8 probe, primary screen, torsin A project, cell lysate, small-molecule microarray, fluorescence 635/667 (AID 1065). The settings on record: higher = more signal, COS7 lysate expressing mutant human TOR1A.
The nature of assay [3]: small molecules captured by biotinylated probe aFGF2 – biochemical, small-molecule microarray, fluorescence 635/667, stem cell growth factor project, primary screen (AID 1067).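 Further: measures binding of biotinylated aFGF2 protein to printed compounds on slides; z-score merges feature fluorescence and signal-to-noise across triplicate slides.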 To be noted: higher = more signal.
The nature of assay [4]: small molecules captured by biotinylated probe aFGF10 – biochemical, small-molecule microarray, fluorescence 635/667, stem cell growth factor project, primary screen (AID 1071).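 Further: score merges 667 nm spot intensity and signal to noise from triplicate slides.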 The settings on record: higher = more signal.
Assay [5] concerns the target Neurogenic locus notch homolog protein 2 (Homo sapiens) (UniProt Q04721). The assay is described as follows: small molecules binding Notch2 protein – biochemical, small-molecule microarray, 635 nm fluorescence, stem cell growth factors, primary screen (AID 1073). The settings on record: higher = more signal.
For assay [6], the target named is Pro-neuregulin-1, membrane-bound isoform (Homo sapiens) (UniProt Q02297). Kind of assay: small molecules binding neuregulin-1 protein – biochemical, small-molecule microarray, fluorescence 635/667, psychiatric disease protein project, primary screen (AID 1075).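 Further: score combines 667 nm spot fluorescence with signal to noise.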 The settings on record: NRG1 binding, 635 nm fluorescence, higher = more signal.
The test system of assay [7] is Neuregulin-1 EGF-like domain. Kind of assay: small molecules binding NRG1 EGF domain – biochemical, small-molecule microarray, 635 nm fluorescence, primary screen (AID 1081).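 Further: binding of the protein to compounds printed on small-molecule microarray slides.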 The settings on record: higher = more signal.
Assay [8] in a line: FRG1 expression reporter modulators in myotubes – cell-based, C2C12 myotubes, firefly/Renilla luciferase, luminescence, FRG1 inhibition for FSHD, primary screen (AID 1084). The settings on record: FRG1 promoter luciferase, higher = more signal, called active from +8 up or from −8 down.
Assay [9] can be described thus: small molecules captured by biotinylated probe aFST – biochemical, small-molecule microarray, fluorescence 635/667, stem cell growth factor project, primary screen (AID 1086).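 Further: score merges 667 nm fluorescence with signal-to-noise of each printed compound spot.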 The settings on record: higher = more signal.
The nature of assay [10]: binders of probe aHhip on microarray, primary screen, stem cell growth factor project, biochemical, small-molecule microarray, fluorescence 635/667 (AID 1087).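 Further: score merges spot fluorescence at 667nm with spot signal to noise ratio.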 The settings on record: higher = more signal.
The subject of assay [11] is PRMT1 (protein arginine N-methyltransferase 1). Kind of assay: small molecules binding arginine methyltransferase PRMT1 – biochemical, small-molecule microarray, 635 nm fluorescence, primary screen (AID 1088).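 Further: binding of Prmt1 protein to compounds spotted on small-molecule microarray slides.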 To be noted: higher = more signal.
A short description of assay [12]: growth effects on S. cerevisiae YJM789 – YJM789 clinical isolate, OD600, 24 h, basal, primary screen (AID 1089).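 Further: growth of clinical yeast isolate S. cerevisiae YJM 789 seeded 1000 cells per well; test concentration not given here.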 To be noted: higher = more signal, called active from +8 up or from −8 down.
A short description of assay [13]: S. pombe growth modifiers, basal conditions – strain 972, OD600, 24 h, no modulator, primary screen (AID 1090).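 Further: basal condition with compound alone and no growth modifier present; test concentration not given here.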 The settings on record: S. pombe 972 growth, higher = more signal, called active from +8 up or from −8 down.
Assay [14] can be described thus: budding yeast growth modifiers under rapamycin – strain BY4716, OD600, 96 h, primary screen (AID 1091). Further: test concentration not given here. To be noted: S. cerevisiae BY4716 + rapamycin, higher = more signal, called active from +8 up or from −8 down.
Assay [15] concerns the target Torsin-1A-interacting protein 2 (Homo sapiens) (UniProt Q8NFQ8). The assay is described as follows: small molecules binding lysate-expressed LULL1 – cell lysate, human LULL1 lysate, 635/667 nm fluorescence, primary screen (AID 1092).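 Further: probe is lysate of COS7 cells overexpressing human LULL1; score merges per-feature 667 nm fluorescence with signal-to-noise.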 The settings on record: small-molecule microarray, hLULL1 lysate binding, 635 nm fluorescence; higher = more signal.
Assay [16] can be described thus: optical density change of DRC41 E. coli – strain DRC41, OD650, 24 h, E. coli filamentation project, primary screen (AID 1093).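 Further: MC1000 strain lacking acrAB efflux and sulA so SOS filamentation is blocked; test concentration not given here.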 To be noted: E. coli DRC41 growth, higher = more signal, called active from +8 up or from −8 down.
Assay [17] is described as follows: probe aLefty2 binding to arrayed compounds – biochemical, biotinylated probe, 635/667 nm fluorescence, primary screen (AID 1094).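 Further: score merges spot fluorescence near 667 nm with spot signal-to-noise ratio.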 The settings on record: small-molecule microarray, higher = more signal.
For assay [18], the system named is Noggin (protein binding on small-molecule microarray). The assay is described as follows: small molecules binding Noggin protein – biochemical, 635/667 nm fluorescence, primary screen (AID 1095).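 Further: score merges 667 nm feature fluorescence with signal to noise over triplicate slides.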 To be noted: 635 nm fluorescence, higher = more signal.
Assay [19] concerns the target Neurogenic locus notch homolog protein 3 (Homo sapiens) (UniProt Q9UM47). Kind of assay: small molecules binding NOTCH3 protein – biochemical, 635/667 nm fluorescence, primary screen (AID 1096). To be noted: small-molecule microarray, 635 nm fluorescence, higher = more signal.
Assay [20] in a line: probe aEGFR binding to arrayed compounds – biochemical, biotinylated probe, 635/667 nm fluorescence, primary screen (AID 1097).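 Further: probe is a biotinylated anti-EGFR antibody binding compounds printed on slides; score combines fluorescence near 667 nm and signal to noise of each spot.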 The settings on record: small-molecule microarray, higher = more signal.

Neurogenic locus notch homolog protein 3 (Homo sapiens), sequence (Q9UM47 whole entry, looked up): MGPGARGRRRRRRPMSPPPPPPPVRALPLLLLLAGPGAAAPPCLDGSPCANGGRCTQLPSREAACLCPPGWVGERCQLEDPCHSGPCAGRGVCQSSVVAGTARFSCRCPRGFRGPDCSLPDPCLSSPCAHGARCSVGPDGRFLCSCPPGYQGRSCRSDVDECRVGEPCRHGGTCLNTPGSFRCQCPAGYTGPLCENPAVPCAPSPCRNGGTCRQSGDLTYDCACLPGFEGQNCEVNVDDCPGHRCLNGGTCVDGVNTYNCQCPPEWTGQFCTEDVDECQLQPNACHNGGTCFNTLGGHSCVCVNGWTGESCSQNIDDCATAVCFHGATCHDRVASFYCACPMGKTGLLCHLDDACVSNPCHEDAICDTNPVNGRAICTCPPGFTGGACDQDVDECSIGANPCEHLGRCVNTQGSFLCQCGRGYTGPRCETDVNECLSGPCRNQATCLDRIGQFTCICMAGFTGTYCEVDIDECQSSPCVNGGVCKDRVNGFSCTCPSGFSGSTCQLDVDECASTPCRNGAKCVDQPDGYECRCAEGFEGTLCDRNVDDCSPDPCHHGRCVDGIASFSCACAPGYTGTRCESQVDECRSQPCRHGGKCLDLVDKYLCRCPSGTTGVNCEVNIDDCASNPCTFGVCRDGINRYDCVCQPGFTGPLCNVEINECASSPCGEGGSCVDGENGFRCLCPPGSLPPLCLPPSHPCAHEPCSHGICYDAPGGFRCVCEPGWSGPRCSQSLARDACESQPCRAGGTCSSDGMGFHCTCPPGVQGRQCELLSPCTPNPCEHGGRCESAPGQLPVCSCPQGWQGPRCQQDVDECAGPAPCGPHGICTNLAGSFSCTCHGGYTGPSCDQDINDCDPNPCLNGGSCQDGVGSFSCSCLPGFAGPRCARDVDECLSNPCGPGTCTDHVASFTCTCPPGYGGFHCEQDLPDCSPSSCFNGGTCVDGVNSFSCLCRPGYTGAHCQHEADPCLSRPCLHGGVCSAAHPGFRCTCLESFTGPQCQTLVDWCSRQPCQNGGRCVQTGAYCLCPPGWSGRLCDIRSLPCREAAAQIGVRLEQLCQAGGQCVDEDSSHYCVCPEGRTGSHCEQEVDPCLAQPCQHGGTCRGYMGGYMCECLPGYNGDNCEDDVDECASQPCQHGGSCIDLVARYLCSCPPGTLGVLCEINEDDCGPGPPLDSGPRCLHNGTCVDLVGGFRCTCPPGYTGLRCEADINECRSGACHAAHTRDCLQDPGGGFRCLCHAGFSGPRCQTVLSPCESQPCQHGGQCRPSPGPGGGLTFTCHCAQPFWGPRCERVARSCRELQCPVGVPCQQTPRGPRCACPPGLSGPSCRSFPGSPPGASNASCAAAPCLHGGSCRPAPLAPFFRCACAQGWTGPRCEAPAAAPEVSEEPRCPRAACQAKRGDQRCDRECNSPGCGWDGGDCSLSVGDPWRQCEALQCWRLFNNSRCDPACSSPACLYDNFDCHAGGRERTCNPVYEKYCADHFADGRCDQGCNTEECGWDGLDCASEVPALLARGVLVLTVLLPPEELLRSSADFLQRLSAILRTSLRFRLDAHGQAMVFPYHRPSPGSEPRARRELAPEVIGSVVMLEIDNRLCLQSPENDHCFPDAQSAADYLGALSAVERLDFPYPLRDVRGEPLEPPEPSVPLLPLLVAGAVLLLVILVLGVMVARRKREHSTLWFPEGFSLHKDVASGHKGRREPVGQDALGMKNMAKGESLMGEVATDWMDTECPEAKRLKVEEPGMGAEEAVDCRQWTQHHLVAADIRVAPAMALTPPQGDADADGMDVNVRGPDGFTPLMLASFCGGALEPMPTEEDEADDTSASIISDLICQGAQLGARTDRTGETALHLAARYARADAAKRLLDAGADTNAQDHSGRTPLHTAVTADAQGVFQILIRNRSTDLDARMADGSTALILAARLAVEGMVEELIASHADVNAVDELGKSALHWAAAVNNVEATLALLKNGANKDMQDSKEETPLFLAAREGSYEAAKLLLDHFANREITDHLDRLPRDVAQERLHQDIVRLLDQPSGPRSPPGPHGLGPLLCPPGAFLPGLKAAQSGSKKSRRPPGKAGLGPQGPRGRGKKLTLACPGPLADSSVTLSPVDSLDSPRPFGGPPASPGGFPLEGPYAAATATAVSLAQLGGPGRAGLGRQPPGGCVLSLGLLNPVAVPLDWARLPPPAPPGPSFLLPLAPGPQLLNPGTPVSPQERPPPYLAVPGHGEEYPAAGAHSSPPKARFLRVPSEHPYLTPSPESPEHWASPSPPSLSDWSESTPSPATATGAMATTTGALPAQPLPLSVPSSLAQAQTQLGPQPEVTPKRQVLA
Torsin-1A-interacting protein 2 (Homo sapiens), sequence (Q8NFQ8 whole entry, looked up): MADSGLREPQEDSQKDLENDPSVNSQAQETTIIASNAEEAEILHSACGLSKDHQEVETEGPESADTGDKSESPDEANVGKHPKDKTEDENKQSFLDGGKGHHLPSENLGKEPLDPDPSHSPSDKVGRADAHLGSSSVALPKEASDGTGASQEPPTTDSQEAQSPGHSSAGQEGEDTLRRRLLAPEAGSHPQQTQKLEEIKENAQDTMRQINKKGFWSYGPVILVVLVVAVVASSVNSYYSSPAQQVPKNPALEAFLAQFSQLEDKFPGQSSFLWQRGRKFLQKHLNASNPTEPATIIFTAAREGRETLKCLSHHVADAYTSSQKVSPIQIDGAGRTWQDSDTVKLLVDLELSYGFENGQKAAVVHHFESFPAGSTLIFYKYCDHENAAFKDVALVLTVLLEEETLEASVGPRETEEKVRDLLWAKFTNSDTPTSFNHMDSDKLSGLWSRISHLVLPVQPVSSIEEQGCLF
Pro-neuregulin-1, membrane-bound isoform (Homo sapiens), sequence (Q02297 whole entry, looked up, the tested form may be a part, canonical isoform): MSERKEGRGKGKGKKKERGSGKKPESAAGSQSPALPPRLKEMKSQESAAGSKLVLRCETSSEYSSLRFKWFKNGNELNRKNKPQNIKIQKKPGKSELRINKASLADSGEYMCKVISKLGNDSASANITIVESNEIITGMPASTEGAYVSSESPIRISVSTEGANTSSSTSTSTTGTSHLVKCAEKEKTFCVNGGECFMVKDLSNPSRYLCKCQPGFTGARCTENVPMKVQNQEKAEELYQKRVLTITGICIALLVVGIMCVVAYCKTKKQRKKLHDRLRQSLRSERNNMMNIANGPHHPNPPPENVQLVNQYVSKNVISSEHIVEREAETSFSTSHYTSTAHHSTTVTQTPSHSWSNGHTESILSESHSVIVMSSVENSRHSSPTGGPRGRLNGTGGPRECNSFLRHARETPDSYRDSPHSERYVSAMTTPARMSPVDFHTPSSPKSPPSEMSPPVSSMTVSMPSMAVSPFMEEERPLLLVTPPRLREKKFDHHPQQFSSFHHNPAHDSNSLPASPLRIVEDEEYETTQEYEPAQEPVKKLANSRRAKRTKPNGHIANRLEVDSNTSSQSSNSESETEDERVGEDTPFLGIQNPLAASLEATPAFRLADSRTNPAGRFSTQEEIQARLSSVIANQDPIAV

For `CC(CCN1CCc2nc(-c3ccccc3)c(-c3ccccc3)cc2C1)=NOC[C@@H](O)[C@H]1O[C@@H]2OC(C)(C)O[C@@H]2[C@H]1O`, the composite z-score in assay [1] is -0.621; in assay [2], 0.59; in assay [3] it was -0.085; in assay [4], 0.455; in assay [5], 0.331; in [6], 0.609. Further, the composite z-score in assay [7] was 0.676; in [9], 0.319; in assay [10] it was 0.0139; in [11], 1.53; in assay [15] it was 1.78; in assay [17] it was -0.342. Besides, the figures for the composite z-score in assay [18], in [19] and in [20] were 0.449, 0.41 and -0.0409, respectively. In addition, the z-score was 1.54 (inactive) in assay [8]; -0.987 (inactive) in assay [12]; -4.63 (inactive) in [13]; -4.56 (inactive) in [14]; 1.23 (inactive) in assay [16].

With `O=C1C=C[C@@H](O)[C@@H]2[C@@H]3C(=O)N(c4ccc(F)cc4F)C(=O)[C@@H]3CC[C@@H]12`, the composite z-score was -0.298 in assay [1]; 0.55 in assay [2]; -0.0493 in assay [3]; 0.547 in assay [4]; 0.611 in assay [5]; 0.12 in assay [6]. For the same compound, the composite z-score in assay [7] was 0.384; in assay [9], 0.142; in assay [10] it was -0.0994; in assay [11], 0.0661; in assay [15], 0.587; in [17] it was -0.247. Also, the composite z-score is 1.08 in [18], 0.134 in [19] and -0.162 in [20]. The z-score in assay [8] was -0.996 (inactive); in [12], -2.33 (inactive); in [13] it was -2.21 (inactive); in assay [14] it was -0.724 (inactive); in assay [16] it was -0.421 (inactive).

As to `CO[C@H]1COC(=O)[C@@H](C)COC(=O)[C@H](C)NC(=O)CC=C[C@H]1C`, the composite z-score in assay [1] is -0.451; in assay [2], 1.18; in [3], -0.0354; in assay [4], 0.222; in assay [5] it was 0.0126; in assay [6], -0.521. Also, the composite z-score is 0.734 in assay [7]; 0.101 in [9]; -0.0557 in assay [10]; 1.23 in assay [11]; 0.0586 in assay [15]; -0.212 in [17]. Besides, the composite z-score in assay [18] stood at 1.64; in [19] it was 0.195; in [20] it was 0.0673. Moreover, the z-score in [8] was -0.53 (inactive); in assay [12], 0.508 (inactive); in assay [13], 0.0971 (inactive); in [14], -0.431 (inactive); in assay [16], 0.414 (inactive).

Take `CO[C@@H]1COC(=O)CC=C[C@H](C)[C@H](OC)COC(=O)[C@H](C)NC(=O)CC=C[C@H]1C`: the composite z-score is -0.729 in assay [1]; 1.42 in assay [2]; -0.132 in assay [3]; -0.267 in assay [4]; -0.316 in assay [5]; -0.63 in assay [6]. The composite z-score in assay [7] is 0.347; in [9], 0.0458; in assay [10], -0.0491; in assay [11], 1.53; in assay [15], -0.207; in assay [17] it was -0.228. Also, the composite z-score in assay [18] is 1.83; in assay [19], 0.273; in assay [20] it was -0.0109. For the same compound, the z-score is -0.175 (inactive) in assay [8]; 0.419 (inactive) in [12]; -0.245 (inactive) in assay [13]; 0.329 (inactive) in [14]; 1.2 (inactive) in assay [16].

Take `CC(C)=NOC[C@@H](C)[C@H](OCc1ccccc1)C(C)C`: the composite z-score was 0.245 in assay [1]; -0.381 in assay [2]; -0.147 in assay [3]; -0.303 in [4]; -0.885 in assay [5]; -0.277 in assay [6]. The composite z-score in assay [7] is -0.372; in [9] it was -0.21; in [10], 0.163; in [11], -0.465; in assay [15] it was -0.602; in assay [17], -0.127. Moreover, the values for the composite z-score in assay [18], in assay [19] and in [20] were 1.06, -1.12 and -0.0656, respectively. For the same compound, the z-score in assay [8] was 0.755 (inactive); in [12], 0.682 (inactive); in assay [13] it was -0.207 (inactive); in [14] it was 0.752 (inactive); in assay [16], 0.0184 (inactive).

Values taken from PubChem BioAssay.
